Measured values: PubChem BioAssay (EPA / NIEHS)
The source made the active and inactive calls. Rule for the calls: active = hit-call score of the fitted dose curve at least 0.9, where 1 is the maximum; inactive = score below 0.9.

Key:
Details in all cases: mRNA level, 48 h; actives raise or lower the signal
[1] = read-out: DNA damage-inducible transcript 3 (DDIT3), DDIT3 (gene 1649); assay: LTEA_HepaRG_DDIT3: Life Technologies and Expression Analysis (LTEA) Assay for DNA damage-inducible transcript 3 (DDIT3) using HepaRG (AID 2283488)
Procedure, shortened: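 HepaRG plated 48 h, switched to serum-free induction medium, dosed 48 h (100 uM top, half-log, 8 pts, 0.5% DMSO, n=2); RNA isolated; DDIT3 by qRT-PCR; bidirectional curve fit vs DMSO.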

[2] = read-out: Pro-epidermal growth factor (Homo sapiens) (UniProt P01133); assay: LTEA_HepaRG_EGF: Life Technologies and Expression Analysis (LTEA) Assay for Epidermal growth factor (EGF) using HepaRG (AID 2283489)
Procedure, shortened: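 HepaRG cells (~100,000/well, 48 h pre-culture) exposed in duplicate for 48 h in serum-free induction medium to 8 half-log concentrations up to 100 uM in 0.5% DMSO. EGF mRNA by qRT-PCR, normalized to ACTB/GAPDH/POLR2A; bidirectional fit versus DMSO.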

[3] = read-out: Early growth response protein 1 (EGR1) transcription factor, EGR1 (gene 1958); assay: LTEA_HepaRG_EGR1: Life Technologies and Expression Analysis (LTEA) Assay for Early growth response protein 1 (EGR1) transcription factor using HepaRG (AID 2283490)
Procedure, shortened: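 Differentiated human HepaRG cells in serum-free induction medium were exposed in duplicate for 48 h to eight concentrations (top 100 uM, half-log steps) in 0.5% DMSO. EGR1 mRNA was quantified by qRT-PCR, normalized to ACTB, GAPDH and POLR2A, and fitted bidirectionally versus DMSO.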

[4] = read-out: Ezrin (EZR), EZR (gene 7430); assay: LTEA_HepaRG_EZR: Life Technologies and Expression Analysis (LTEA) Assay for Ezrin (EZR) using HepaRG (AID 2283491)
Procedure, shortened: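 EZR transcript levels came from Fluidigm qRT-PCR and were normalized to three housekeeping genes after 48 h chemical exposure of HepaRG cells. Dosing used an 8-point half-log series with a 100 uM top concentration in 0.5% DMSO, tested in duplicate; both directions were fitted versus vehicle.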

CYP3A5 (gene 1577) = assay: LTEA_HepaRG_CYP3A5: Life Technologies and Expression Analysis (LTEA) Assay for CYP3A5 using HepaRG (AID 2283493)
Procedure, shortened: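 HepaRG plated 48 h, switched to serum-free induction medium, chemicals added 48 h (max 100 uM, half-log, 0.5% DMSO). RNA isolated; CYP3A5 by TaqMan qRT-PCR. Gain/loss vs DMSO.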

[5] = read-out: Fatty Acid-Binding Protein 1 (FABP1), FABP1 (gene 2168); assay: LTEA_HepaRG_FABP1: Life Technologies and Expression Analysis (LTEA) Assay for Fatty Acid-Binding Protein 1 (FABP1) using HepaRG (AID 2283494)
Procedure, shortened: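 Differentiated human HepaRG cells were exposed in duplicate for 48 h in serum-free induction medium to 8-point half-log concentration series topping at 100 uM in 0.5% DMSO. FABP1 mRNA measured by TaqMan qRT-PCR, normalized to ACTB/GAPDH/POLR2A; bidirectional fit versus DMSO.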

[6] = read-out: Cytochrome P450 4A22 (Homo sapiens) (UniProt Q5TCH4); assay: LTEA_HepaRG_CYP4A22: Life Technologies and Expression Analysis (LTEA) Assay for Cytochrome P450 4A22 (CYP4A22) using HepaRG (AID 2283495)
Procedure, shortened: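 Differentiated HepaRG cells in serum-free induction medium exposed 48 h in duplicate to eight half-log concentrations up to 100 uM in 0.5% DMSO. CYP4A22 mRNA quantified by TaqMan qRT-PCR, normalized to ACTB, GAPDH and POLR2A; bidirectional fit versus DMSO.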

[7] = read-out: Glutathione S-Transferase (GSTA2), GSTA2 (gene 2939); assay: LTEA_HepaRG_GSTA2: Life Technologies and Expression Analysis (LTEA) Assay for Glutathione S-Transferase (GSTA2) using HepaRG (AID 2283497)
Procedure, shortened: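 Human HepaRG cells, plated 48 h, then exposed in serum-free induction medium for 48 h to eight half-log concentrations up to 100 uM in 0.5% DMSO, duplicate. GSTA2 mRNA by qRT-PCR, normalized to ACTB/GAPDH/POLR2A; bidirectional fit versus DMSO.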

[8] = read-out: Glutamate-cysteine ligase catalytic (GCLC), GCLC (gene 2729); assay: LTEA_HepaRG_GCLC: Life Technologies and Expression Analysis (LTEA) Assay for Glutamate-cysteine ligase catalytic (GCLC) using HepaRG (AID 2283498)
Procedure, shortened: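 Differentiated human HepaRG cells, plated 48 h then switched to serum-free induction medium, were exposed in duplicate for 48 h to 8 half-log concentrations topping at 100 uM in 0.5% DMSO. GCLC mRNA was quantified by qRT-PCR against ACTB, GAPDH and POLR2A.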

[9] = read-out: growth arrest and DNA damage 45 (GADD45G), GADD45G (gene 10912); assay: LTEA_HepaRG_GADD45G: Life Technologies and Expression Analysis (LTEA) Assay for growth arrest and DNA damage 45 (GADD45G) using HepaRG (AID 2283499)
Procedure, shortened: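 Differentiated human HepaRG cells, 48 h post-plating, exposed 48 h in serum-free induction medium to 8 half-log concentrations (top 100 uM, 0.5% DMSO) in duplicate. GADD45G mRNA measured by Fluidigm TaqMan qRT-PCR, normalized to ACTB, GAPDH, POLR2A; bidirectional fit versus DMSO.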

[10] = read-out: Glutamate-cysteine ligase regulatory (GCLM), GCLM (gene 2730); assay: LTEA_HepaRG_GCLM: Life Technologies and Expression Analysis (LTEA) Assay for Glutamate-cysteine ligase regulatory (GCLM) using HepaRG (AID 2283500)
Procedure, shortened: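 Cells were plated, cultured 48 h, switched to serum-free induction medium, then dosed in duplicate for 48 h at eight half-log concentrations up to 100 uM. RNA was then profiled by qRT-PCR; gain or loss versus DMSO was fitted.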

[11] = read-out: Glutathione S-transferase M3 (GSTM3), GSTM3 (gene 2947); assay: LTEA_HepaRG_GSTM3: Life Technologies and Expression Analysis (LTEA) Assay for Glutathione S-transferase M3 (GSTM3) using HepaRG (AID 2283501)
Procedure, shortened: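 Differentiated human HepaRG cells were exposed in duplicate for 48 h in serum-free induction medium, 8 points from 100 uM top in half-log steps, 0.5% DMSO. GSTM3 mRNA was measured by TaqMan qRT-PCR, normalized to ACTB, GAPDH and POLR2A; bidirectional fit versus DMSO.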

[12] = read-out: Heat shock 70 kDa protein 1 (HSPA1A), gene 3303; assay: LTEA_HepaRG_HSPA1A: Life Technologies and Expression Analysis (LTEA) Assay for Heat shock 70 kDa protein 1 (HSPA1A) using HepaRG (AID 2283502)
Procedure, shortened: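 Readout is HSPA1A transcript level by microfluidic qRT-PCR, normalized to three housekeeping genes and analysed for gain or loss of signal relative to 0.5% DMSO. Human HepaRG cultures received test chemicals for 48 h at up to 100 uM.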

[13] = read-out: Hypoxia-inducible factor 1-alpha (Homo sapiens) (UniProt Q16665); assay: LTEA_HepaRG_HIF1A: Life Technologies and Expression Analysis (LTEA) Assay for Hypoxia-inducible factor 1 (HIF1A) Trancription factor using HepaRG (AID 2283503)
Procedure, shortened: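 Differentiated HepaRG cells in serum-free induction medium exposed 48 h, in duplicate, to 8-point half-log series from 100 uM in 0.5% DMSO. HIF1A mRNA measured by TaqMan qRT-PCR, normalized to ACTB/GAPDH/POLR2A, fitted bidirectionally versus DMSO.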

[14] = read-out: 3-Hydroxy-3-Methylglutaryl-CoA Synthase 2 (HMGCS2), HMGCS2 (gene 3158); assay: LTEA_HepaRG_HMGCS2: Life Technologies and Expression Analysis (LTEA) Assay for 3-Hydroxy-3-Methylglutaryl-CoA Synthase 2 (HMGCS2) using HepaRG (AID 2283504)
Procedure, shortened: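 Human HepaRG cells in serum-free induction medium were exposed in duplicate for 48 h to 8-point half-log series from 100 uM top in 0.5% DMSO. HMGCS2 mRNA measured by TaqMan qRT-PCR, normalised to ACTB, GAPDH, POLR2A; bidirectional fit versus DMSO.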

[15] = read-out: Insulin Like Growth Factor 1 (IGF1), IGF1 (gene 3479); assay: LTEA_HepaRG_IGF1: Life Technologies and Expression Analysis (LTEA) Assay for Insulin Like Growth Factor 1 (IGF1) using HepaRG (AID 2283506)
Procedure, shortened: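 HepaRG, plated 48 h, then switched to serum-free induction media; test chemical 8-pt half-log from 100 uM (0.5% DMSO), duplicate, 48 h. Lysis in RLT, TaqMan qRT-PCR, norm. ACTB/GAPDH/POLR2A. Bidirectional fit vs DMSO.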

[16] = read-out: Intercellular Adhesion Molecule 1 (ICAM1), ICAM1 (gene 3383); assay: LTEA_HepaRG_ICAM1: Life Technologies and Expression Analysis (LTEA) Assay for Intercellular Adhesion Molecule 1 (ICAM1) using HepaRG (AID 2283507)
Procedure, shortened: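 Differentiated human HepaRG cells in serum-free induction medium exposed 48 h in duplicate to 8 half-log concentrations (top 100 uM, 0.5% DMSO). ICAM1 mRNA quantified by TaqMan qRT-PCR, normalized to ACTB, GAPDH and POLR2A; bidirectional fitting versus DMSO.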

[17] = read-out: Cytochrome P450 3A7 (Homo sapiens) (UniProt P24462); assay: LTEA_HepaRG_CYP3A7: Life Technologies and Expression Analysis (LTEA) Assay for CYP3A7 using HepaRG (AID 2283492)
Procedure, shortened: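 Differentiated HepaRG cells in serum-free induction medium exposed 48 h in duplicate to 8-point half-log series from 100 uM top in 0.5% DMSO. CYP3A7 mRNA by qRT-PCR, normalized to ACTB/GAPDH/POLR2A, bidirectional fit versus DMSO.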

[18] = read-out: Cytochrome P450 7A1 (Homo sapiens) (UniProt P22680); assay: LTEA_HepaRG_CYP7A1: Life Technologies and Expression Analysis (LTEA) Assay for Cytochrome P450 7A1 (CYP7A1) using HepaRG (AID 2283496)
Procedure, shortened: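 HepaRG cells plated 48 h, then switched to serum-free induction medium and exposed in duplicate for 48 h to 8-point half-log series from 100 uM in 0.5% DMSO. CYP7A1 mRNA by qRT-PCR (TaqMan), normalized to ACTB/GAPDH/POLR2A; bidirectional fit versus DMSO.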

HGF (gene 3082) = assay: LTEA_HepaRG_HGF: Life Technologies and Expression Analysis (LTEA) Assay for Hepatocyte Growth Facto (HGF) using HepaRG (AID 2283505)
Procedure, shortened: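 Differentiated HepaRG cells in serum-free induction medium exposed 48 h in duplicate, 8 half-log concentrations from 100 uM in 0.5% DMSO. HGF mRNA by qRT-PCR, normalised to ACTB, GAPDH, POLR2A; bidirectional fitting.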

Measured: outcome

Hypoxia-inducible factor 1-alpha (Homo sapiens), sequence (Q16665 whole entry, looked up): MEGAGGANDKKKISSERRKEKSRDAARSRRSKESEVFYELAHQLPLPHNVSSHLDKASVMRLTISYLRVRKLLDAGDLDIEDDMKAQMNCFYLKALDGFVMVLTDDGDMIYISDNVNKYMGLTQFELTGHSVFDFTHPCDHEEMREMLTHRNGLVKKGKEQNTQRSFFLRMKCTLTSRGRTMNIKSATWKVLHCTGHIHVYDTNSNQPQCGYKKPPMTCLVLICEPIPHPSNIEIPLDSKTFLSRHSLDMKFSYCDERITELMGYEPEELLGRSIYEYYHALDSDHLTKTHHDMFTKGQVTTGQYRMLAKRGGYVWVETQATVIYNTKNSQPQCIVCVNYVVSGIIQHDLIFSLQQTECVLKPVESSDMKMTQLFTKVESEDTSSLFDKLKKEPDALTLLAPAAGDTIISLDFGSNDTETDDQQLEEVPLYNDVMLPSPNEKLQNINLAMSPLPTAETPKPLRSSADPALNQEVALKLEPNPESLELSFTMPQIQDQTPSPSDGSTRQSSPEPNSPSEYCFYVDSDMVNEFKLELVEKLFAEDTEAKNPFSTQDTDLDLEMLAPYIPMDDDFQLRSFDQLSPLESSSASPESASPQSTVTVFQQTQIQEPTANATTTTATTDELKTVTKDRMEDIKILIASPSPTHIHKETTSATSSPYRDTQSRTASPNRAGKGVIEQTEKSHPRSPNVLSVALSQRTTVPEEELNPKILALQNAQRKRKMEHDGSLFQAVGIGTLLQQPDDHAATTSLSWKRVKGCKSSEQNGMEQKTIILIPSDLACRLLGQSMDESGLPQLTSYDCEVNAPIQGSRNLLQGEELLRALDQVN
Cytochrome P450 3A7 (Homo sapiens), sequence (P24462 whole entry, looked up): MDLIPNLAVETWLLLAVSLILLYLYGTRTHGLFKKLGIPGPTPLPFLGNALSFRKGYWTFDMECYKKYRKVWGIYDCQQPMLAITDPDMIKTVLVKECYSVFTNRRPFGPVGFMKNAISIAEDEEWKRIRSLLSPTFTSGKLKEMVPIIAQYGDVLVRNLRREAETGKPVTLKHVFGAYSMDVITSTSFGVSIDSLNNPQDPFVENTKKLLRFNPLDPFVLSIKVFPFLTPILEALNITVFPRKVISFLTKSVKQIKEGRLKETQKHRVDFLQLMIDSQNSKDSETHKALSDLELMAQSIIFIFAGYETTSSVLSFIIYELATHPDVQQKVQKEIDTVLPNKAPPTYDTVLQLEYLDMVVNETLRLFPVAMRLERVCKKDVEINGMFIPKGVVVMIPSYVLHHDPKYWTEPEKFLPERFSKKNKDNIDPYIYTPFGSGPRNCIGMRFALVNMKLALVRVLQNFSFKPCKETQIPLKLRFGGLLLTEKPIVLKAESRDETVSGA

CCCCCCCCCCCCCO
not listed: [17] | [18] | HGF (gene 3082)
inactive: all other assays above

Oc1ccc2c(c1)OC[C@@H](N1CCC(O)(c3ccc(F)cc3)CC1)[C@H]2O
not listed: [8] | [17] | [18] | HGF (gene 3082)
inactive: all other assays above

CC(CO)OC(C)CO (stereo unspecified) (tested in a mixture with another compound)
not listed: [3]
inactive: all other assays above

CC(=O)C(C)=CC1C(C)=CCCC1(C)C (stereo unspecified)
not listed: [12] | [17] | [18]
inactive: all other assays above

CCCCOC(=O)CCCCCCCCC(=O)OCCCC
not listed: [8] | [18]
inactive: all other assays above

Cc1cccc(C)c1O
not listed: [12] | [17] | [18] | HGF (gene 3082)
inactive: all other assays above

Cc1ccc(N(C)C)cc1
not listed: [3] | HGF (gene 3082)
inactive: all other assays above
